Test results as given in PubChem BioAssay AID1159580 (chemical genetic matrix, 2015).
In all, about 5,500 compounds went through this assay and about 2,000 (36%) were called active. Roughly 18% stayed inconclusive and do not appear here. No stated cut-off is given here; in the data, active means normalized growth mostly below about 0.91 (no sharp cut-off); inconclusive means no clear call, values can overlap the other calls; inactive means mostly above about 0.92. The list shows a part of the results.

Assay: chemical genetic growth profiling, strain panel (AID 1159580);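 further: tested at 20 µM; growth read once vehicle control cultures reached saturation at 30 °C; 1 = growth at the plate median or of vehicle wells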
Settings: growth OD
[1] = S. cerevisiae deletion strains, locus YAL013W, strain DEP1, stronger effect = lower value
[2] = S. cerevisiae deletion strains, locus YGR078C, strain PAC10, stronger effect = lower value
[3] = S. cerevisiae deletion strains, locus YNL128W, strain TEP1, stronger effect = lower value
[4] = S. cerevisiae deletion strains, locus YNL322C, strain KRE1, stronger effect = lower value
[5] = S. cerevisiae deletion strains, locus YPL055C, strain LGE1, stronger effect = lower value
[6] = S. cerevisiae deletion strains, locus YPL241C, strain CIN2, stronger effect = lower value
[7] = S. cerevisiae deletion strains, locus YBR229C, strain ROT2, stronger effect = lower value
[8] = S. cerevisiae deletion strains, locus YDL101C, strain DUN1, stronger effect = lower value
[9] = S. cerevisiae deletion strains, locus YDL134C, strain PPH21, stronger effect = lower value
[10] = S. cerevisiae deletion strains, locus YDR150W, strain NUM1, stronger effect = lower value
[11] = S. cerevisiae deletion strains, locus YEL061C, strain CIN8, stronger effect = lower value
[12] = S. cerevisiae deletion strains, locus YHR030C, strain SLT2, stronger effect = lower value
[13] = S. cerevisiae deletion strains, locus YHR087W, strain rtc3, stronger effect = lower value
[14] = S. cerevisiae deletion strains, locus YJR043C, strain POL32, stronger effect = lower value
[15] = S. cerevisiae deletion strains, locus YJR075W, strain HOC1, stronger effect = lower value
[16] = S. cerevisiae deletion strains, locus YKL190W, strain CNB1, stronger effect = lower value
[17] = S. cerevisiae deletion strains, locus YLR039C, strain RIC1, stronger effect = lower value
[18] = S. cerevisiae deletion strains, locus YLR058C, strain SHM2 (second series), stronger effect = lower value
[19] = S. cerevisiae deletion strains, locus YLR085C, strain ARP6, stronger effect = lower value
[20] = S. cerevisiae deletion strains, locus YLR262C, strain YPT6, stronger effect = lower value
[21] = S. cerevisiae deletion strains, locus YML094W, strain GIM5, stronger effect = lower value
[22] = S. cerevisiae deletion strains, locus YMR219W, strain ESC1, stronger effect = lower value
[23] = S. cerevisiae deletion strains, locus YMR307W, strain GAS1, stronger effect = lower value
[24] = S. cerevisiae deletion strains, locus YNL153C, strain GIM3, stronger effect = lower value
[25] = S. cerevisiae deletion strains, locus YNL298W, strain CLA4 (second series), stronger effect = lower value
[26] = S. cerevisiae deletion strains, locus YNR030W, strain Alg12, stronger effect = lower value
[27] = S. cerevisiae deletion strains, locus YPR135W, strain CTF4, stronger effect = lower value

Measured: normalized growth

Cc1ccc(=O)n(-c2ccccc2)c1
inactive: [1] 1 | S. cerevisiae deletion strains, locus YAL040C, strain CLN3, stronger effect = lower value 1.01 | S. cerevisiae deletion strains, locus YCL061C, strain MRC1 (second series), stronger effect = lower value 1 | S. cerevisiae deletion strains, locus YDR363W, strain ESC2, stronger effect = lower value 1 | S. cerevisiae deletion strains, locus YER002W, strain NOP16, stronger effect = lower value 0.975 | [2] 1.02 | [3] 0.991 | S. cerevisiae deletion strains, locus YNL175C, strain NOP13, stronger effect = lower value 1 | S. cerevisiae deletion strains, locus YNL197C, strain WHI3, stronger effect = lower value 1.01 | S. cerevisiae deletion strains, locus YNL224C, strain SQS1, stronger effect = lower value 1.01 | [4] 0.998 | S. cerevisiae deletion strains, locus YOR083W, strain WHI5 (second series), stronger effect = lower value 1.01 | [5] 1.02 | [6] 1

CC(C)(C)C1=NN(c2ccccc2)C(=O)C1
inactive: [1] 0.973 | [7] 0.959 | S. cerevisiae deletion strains, locus YCL061C, strain MRC1, stronger effect = lower value 0.966 | [8] 0.983 | [9] 0.975 | [10] 0.952 | [11] 0.994 | [2] 0.956 | [12] 0.863 | [13] 1 | [14] 1.01 | [15] 0.939 | [16] 0.956 | [18] 0.972 | [21] 0.984 | [22] 0.966 | [23] 0.803 | [24] 0.981 | [25] 0.929 | [4] 0.981 | [26] 0.888 | S. cerevisiae deletion strains, locus YOL006C, strain TOP1, stronger effect = lower value 0.808 | [5] 1.03 | [6] 0.89 | [27] 0.656
active: [17] 0.666 | [19] 0.637 | [20] 0.707 | S. cerevisiae strains, strain wild type, stronger effect = lower value 0.884

CC1=NN(c2cccc(S(N)(=O)=O)c2)C(=O)C1
inactive: [1] 1.01 | [7] 1 | [8] 1.03 | [9] 0.978 | [10] 0.985 | [11] 1 | [2] 1 | [12] 1.04 | [13] 1.01 | [14] 0.999 | [15] 1.03 | [16] 0.985 | [17] 0.975 | [18] 0.998 | [19] 1.04 | [20] 0.952 | [21] 1.12 | [22] 1.01 | S. cerevisiae deletion strains, locus YMR263W, strain SAP30, stronger effect = lower value 0.994 | [23] 1.04 | [3] 0.977 | [24] 1.01 | [25] 1.01 | [4] 1.01 | [26] 0.999 | [5] 1.03 | [27] 1.08
